# Source: PubChem BioAssay (Johns Hopkins Ion Channel Center)
# An excerpt weighted towards active compounds, which were near 1.6% of everything screened.
# KCNQ2 enhance: potentiators of rat KCNQ2 potassium channel; Potassium voltage-gated channel subfamily KQT member 2 (Rattus norvegicus), O88943; CHO-K1 KCNQ2, FluxOR thallium flux fluorescence; stronger effect = higher value; B-score at 10 µM; actives 0.54% (n = 310,000);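 active means fluorescence ratio B-score at least 3 SD of library B-scores, with initial fluorescence B-score within 3 of them, cut at about 5.3 in these data; same plate scores as AID 2156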;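 further: B-score of peak minus minimum over baseline fluorescence ratio after K+ and Tl+ stimulus; positive B-score means potentiation of KCNQ2 with more thallium influx and brighter signal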
# KCNQ2 inh: rat KCNQ2 potassium channel inhibitors, primary screen, cell-based, CHO-K1, FluxOR thallium flux, B-score; actives 1.1% (n = 310,000); B-score at 10 µM; 20 min; stronger effect = lower value; AID 2156, 2009; Potassium voltage-gated channel subfamily KQT member 2 (Rattus norvegicus), O88943;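 active means fluorescence ratio B-score at most minus 3 library SDs, with starting brightness B-score within 2 library SDs, cut at about -5.5 in these data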
# KCNQ2 block conf: rat KCNQ2 potassium channel inhibitors, confirmation, cell-based, thallium flux; shares compounds with KCNQ2 inh; KCNQ2-expressing cells, inhibition; stronger effect = lower value; activity change, negative = inhibition, % at 10 µM; actives 57% (n = 1,000); AID 493025, 2011;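 further: 0% = vehicle wells and values are ratio percent relative to vehicle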
# KCNQ1 spec: human KCNQ1 channel inhibition, counter-screen for KCNQ2 inhibitor project, cell-based, FluxOR thallium flux; AID 493026, 2011; actives 15% (n = 1,000); activity change, negative = inhibition, % at 10 µM; shares compounds with KCNQ2 inh; KCNQ1-expressing cells, FluxOR thallium flux fluorescence; stronger effect = lower value;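 active means activity change at least 3 SD of negative controls below their mean in both duplicate wells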;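 further: CHO cells stably transfected with KCNQ1 and depolarized by potassium stimulus; peak minus minimum fluorescence over baseline after thallium addition; 0% = vehicle negative control and -100% = blank without thallium stimulus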
# Target sequence (P51787 whole entry, looked up): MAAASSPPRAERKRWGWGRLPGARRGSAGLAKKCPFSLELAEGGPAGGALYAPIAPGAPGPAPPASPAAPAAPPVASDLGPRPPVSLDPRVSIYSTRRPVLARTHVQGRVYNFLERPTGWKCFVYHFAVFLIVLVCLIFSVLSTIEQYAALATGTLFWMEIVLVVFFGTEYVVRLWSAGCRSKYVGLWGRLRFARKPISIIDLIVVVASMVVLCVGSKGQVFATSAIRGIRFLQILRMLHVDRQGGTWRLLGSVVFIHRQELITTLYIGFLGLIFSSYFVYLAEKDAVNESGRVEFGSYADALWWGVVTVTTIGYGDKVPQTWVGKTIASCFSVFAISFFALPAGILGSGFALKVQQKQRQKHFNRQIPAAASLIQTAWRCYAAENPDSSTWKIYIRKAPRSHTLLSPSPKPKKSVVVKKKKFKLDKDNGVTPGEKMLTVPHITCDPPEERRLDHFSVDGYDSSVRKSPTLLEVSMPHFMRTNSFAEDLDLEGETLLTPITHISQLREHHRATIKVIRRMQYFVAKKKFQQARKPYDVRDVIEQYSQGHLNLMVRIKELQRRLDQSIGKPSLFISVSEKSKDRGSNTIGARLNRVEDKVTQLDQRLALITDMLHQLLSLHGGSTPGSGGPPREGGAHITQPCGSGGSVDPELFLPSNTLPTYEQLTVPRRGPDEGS
# CHO Tl ctr: thallium flux change in parental CHO cells, counter-screen for KCNQ2 inhibitor project | shares compounds with KCNQ2 inh | stronger effect = lower value | activity change, % at 10 µM | actives 14% (n = 1,000);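 further: 0% = vehicle negative controls with stimulus buffer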
# KCNQ2 patch conf: rat KCNQ2 channel inhibitors, confirmation, cell-based, automated patch clamp, single concentration | AID 588531, 2011 | actives 49% (n = 550) | KCNQ2-expressing cells, automated patch clamp current | calls only at 10 µM | shares compounds with KCNQ2 inh
# * hit, by the source's call; i = inactive; nt = no result given; + = active, no number. Unless noted, how the calls were made is not given here.
SMILES,KCNQ2 enhance,KCNQ2 inh,KCNQ2 block conf,KCNQ1 spec,CHO Tl ctr,others
CCOc1ccc(OCC(O)CNC2CCN(Cc3ccccc3)CC2)cc1 (configuration not stated),0.8,i,nt,nt,nt,
O=C(CC12CC3CC(CC(C3)C1)C2)Nc1ccc(C(=O)O)cc1,nt,i,nt,nt,nt,
O=C(NCCCN1CCCC1)c1ccc2c(c1)N(Cc1ccccc1F)C(=O)c1ccccc1S2(=O)=O,nt,i,nt,nt,nt,
O=C(O)c1cn(C2CC2)c2cc(N3CCN(S(=O)(=O)c4ccc5c(c4)OCCO5)CC3)c(F)cc2c1=O,nt,i,nt,nt,nt,
COc1ccc(C(=O)/C=C/Nc2ccc(S(N)(=O)=O)cc2)cc1OC,0.02,i,nt,nt,nt,
CC12CC3CC(C)(C1)CC(C(=O)N1CCN(C(=O)c4ccco4)CC1)(C3)C2,0.72,i,nt,nt,nt,
CC(C)(C)c1ccc(C(=O)NCCOc2ccccc2)cc1,nt,i,nt,nt,nt,
Cc1ccccc1N(CC(=O)NC1CCCC1)C(=O)c1oc(C(C)(C)C)cc1C,nt,i,nt,nt,nt,
COCCN(C(=S)Nc1ccc(OC)cc1)C(C)c1cccs1 (configuration not stated),1.4,i,nt,nt,nt,
CC(C)(C)c1ccc(-c2nnc(SCCC#N)n2C2CCCC2)cc1,-8.5,-8.5*,-28%*,i,i,KCNQ2 patch conf=i
COc1ccc(/C=N/n2c(N)nc(-c3ccccc3)c2-c2ccccc2)cc1,-7,-7*,i,i,i,
CC(C)=CCc1c(O)cc(O)c2c(=O)c(O[C@@H]3O[C@@H](C)[C@H](O)[C@@H](O)[C@H]3O)c(-c3ccc(O)cc3)oc12,-7.1,-7.1*,-40%*,-36%*,-23%*,KCNQ2 patch conf=i
CCOC(=O)C1=C(C)N(c2ccccc2)C(=O)/C1=C\c1cccs1,nt,i,nt,nt,nt,
Cc1cc(Cl)ccc1OCC(=O)N1CCCN(C(=O)COc2ccc(Cl)cc2C)CC1,nt,i,nt,nt,nt,
COc1cc(C)nc(OCCNC(=O)COc2ccc(Cl)cc2C)n1,-7.5,-7.5*,i,i,i,
Cc1ccc(SC[C@H](Cc2ccccc2)N2CCN(CC(C)C)CCC2=O)cc1,nt,i,nt,nt,nt,
Cc1ccc(-c2cc(C(=O)NCc3cnn(C)c3C)c3cc(Br)ccc3n2)cc1,-9.2,-9.2*,-34%*,i,i,KCNQ2 patch conf=+
CCOc1ccc(CCNC(=O)CN2C(=O)NC3(CCCCC3)C2=O)cc1OCC,0.14,i,nt,nt,nt,
CCN(C(=O)CSc1ncnc2sc(C)c(C)c12)C1CCS(=O)(=O)C1 (configuration not stated),nt,i,nt,nt,nt,
Cc1ccccc1OCc1nnc(SCC(=O)N2CCc3ccccc32)n1C,2,i,nt,nt,nt,
COc1ccc2oc(C(=O)OCC(=O)N3CCC(C)CC3)c(C)c2c1,4.6,i,nt,nt,nt,
COc1ccc(CCNC/C=C/c2ccccc2)cc1,0.37,i,nt,nt,nt,
COc1ccc(CNC(c2ccccc2)c2ccc(Cl)cc2)cc1 (configuration not stated),-8.8,-8.8*,i,i,i,
CCOC(=O)c1c(NC(=O)CS(=O)(=O)c2cn(CC)c3ccccc23)sc2c1CCCC2,-11,-11*,-36%*,i,i,KCNQ2 patch conf=+
O=Cc1ccc(OC(=O)Cc2ccc(F)cc2)cc1,nt,i,nt,nt,nt,
SMILES,KCNQ2 enhance,KCNQ2 inh,KCNQ2 block conf,KCNQ1 spec,CHO Tl ctr,others
COc1ccc(/C=C/C(=O)Oc2cccc(/C=N/NC(=O)Cc3ccc(Br)cc3)c2)cc1,0.01,i,nt,nt,nt,
CN(C)c1oc(-c2ccccc2Cl)nc1P(=O)(c1ccccc1)c1ccccc1,-9.5,-9.5*,-39%*,-31%*,-24%*,KCNQ2 patch conf=+
CC(=O)Nc1ccc(NC(=O)C(=O)NCC(c2ccco2)N2CCc3ccccc3C2)cc1 (configuration not stated),nt,i,nt,nt,nt,
Cc1cccc(-n2nnnc2SCc2csc(-c3ccccc3)n2)c1,-7.2,-7.2*,-32%*,i,i,KCNQ2 patch conf=+
CC(NC(=O)C1CCC1)c1ccc(Br)cc1 (configuration not stated),0.98,i,nt,nt,nt,
CC(=O)N/C(=N\c1nc(C)cc(C)n1)Nc1ccc(Cl)cc1Cl,0.8,i,nt,nt,nt,
Cc1cc(NC(=O)c2cc(-c3cccc(OCC(C)C)c3)nc3ccccc23)no1,-11,-11*,-20%*,i,i,KCNQ2 patch conf=i
Cc1cccc(COCC(Cc2ccccc2)N2CCN(C(=O)c3ccc(Cl)c(Cl)c3)CCC2=O)c1 (configuration not stated),nt,i,nt,nt,nt,
CC(=O)Nc1ccc(S(=O)(=O)NC2CC(=O)N(c3ccc(C)cc3)C2)cc1 (configuration not stated),nt,i,nt,nt,nt,
Cc1ccsc1C(=O)NC1CCCN(Cc2ccc(Cl)cc2)C1 (configuration not stated),nt,i,nt,nt,nt,
CCOC(=O)c1csc(N/N=C2\CCc3ccccc32)n1,2.9,i,nt,nt,nt,
Cc1ccc(Sc2ccc(NC(=O)c3ccc(S(C)(=O)=O)cc3Cl)cc2)cc1,-8.8,-8.8*,i,i,i,
CC(=O)c1cccc(Nc2c3c(nc4ccccc24)CCC3)c1,nt,i,nt,nt,nt,
CCn1c(SCC(=O)NNC(=O)c2ccc(OC)cc2)nnc1-c1cccnc1,0.57,i,nt,nt,nt,
COc1ccc(Cl)cc1NC(=O)C(C)N(C)Cc1ccc(C(F)(F)F)cc1 (configuration not stated),-6.8,-6.8*,-45%*,-52%*,-39%*,KCNQ2 patch conf=i
CCN1CCN(S(=O)(=O)c2ccc(Cl)c(C(=O)Nc3cc(Cl)ccc3N3CCOCC3)c2)CC1,-6.7,-6.7*,i,i,i,
CC(C)OC(=O)c1c(-c2ccc(C(C)C)cc2)csc1NC(=O)C1CCCO1 (configuration not stated),-7.2,-7.2*,-32%*,i,i,KCNQ2 patch conf=i
CCOC(=O)c1c(-c2cccs2)csc1NC(=O)CN1CC(C)OC(C)C1 (configuration not stated),-8.1,-8.1*,-19%*,i,i,KCNQ2 patch conf=i
Cc1ccc(N(C)S(=O)(=O)c2c[nH]c3ccc([N+](=O)[O-])cc23)cc1,2.6,i,nt,nt,nt,
COc1ccc(Cl)cc1NC(=O)c1[nH]c(C)c(C(C)=O)c1C,1.2,i,nt,nt,nt,
COc1ccc(S(=O)(=O)N(CC(=O)NCC2CCCO2)C2CCCCC2)cc1OC (configuration not stated),1.7,i,nt,nt,nt,
O=C(NCC(c1ccco1)N1CCc2ccccc2C1)C(=O)Nc1ccc(F)cc1F (configuration not stated),-6.7,-6.7*,-26%*,i,i,KCNQ2 patch conf=i
COc1ccc2oc(=O)cc(CN3CCN(Cc4ccc(OC)c(OC)c4OC)CC3)c2c1,nt,i,nt,nt,nt,
CCSc1nc2ccccc2c(=O)n1CCc1ccc(OC)c(OC)c1,nt,i,nt,nt,nt,
Cc1ccc2c(c1)c1c(n2CC(O)CNC(CO)(CO)CO)CCCC1 (configuration not stated),0.98,i,nt,nt,nt,
O=C(NCCC(=O)N(CCc1ccccc1)Cc1ccccc1)c1ccccc1Cl,-6.7,-6.7*,-32%*,i,i,KCNQ2 patch conf=+
O=C(NCc1cccc(Cl)c1)C1CCN(S(=O)(=O)c2ccc(F)cc2)CC1,nt,i,nt,nt,nt,
